From PubChem
Pf Dd2 growth: blocks in vitro growth of P. falciparum Dd2. P. falciparum Dd2 growth, SYBR Green, 72 h. Potency, µM (doses to about 28.9 µM), usual class: inhibitors. 120,000 compounds, 4.3% hits; active = well fitted inhibition curve with a large enough effect; note: nearly all actives have a fitted effect of over 65% in size
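Readout: SYBR Green fluorescence, 485 nm excitation, 535 nm emission, after ~16 h lysis at 37C. Before that, Dd2-infected red cells (2.5% hematocrit) grew 72 h with compound, 29 uM top final concentration.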
Of the large screens only hits and unclear results are named; the others gave an inactive call. Shown is part of a subset that was picked to be rich in hits.

N#Cc1ccc2nc([C@H]3CCN(Cc4ccccc4)C3)[nH]c2c1	none
COc1ccc(CN2CC[C@H]3COC(=O)N3c3cc(F)ccc3C2)cc1	none
O=C(Nc1ccc2c(N3CCCC3)ncnc2c1)c1ccc(Cl)cc1	Pf Dd2 growth 2.8µM
COc1ccc(C(=O)N2C[C@H](c3nc(-c4ccncc4)no3)[C@@H](C)C2)cc1OC	none
Cc1ccsc1C(=O)N1CCC2(CC1)N(c1ccccc1)C(=O)CS2(=O)=O	none
CCOCCn1c(=O)[nH]c2cc(C(=O)N(C)CCc3noc(C)n3)ccc21	none
Cc1ccc(C)c(Cn2c(C(C)NC(=O)c3ccccc3)nc3ccccc32)c1 (centres undefined)	none
CC(C)N1C[C@H](O)C[C@H]1c1nnc2n1CCN(C(=O)c1ccccc1F)C2	none
COc1ccc(CNC2(Cc3cc(COc4ccccc4)on3)COC2)cc1	none
CCCn1c(C)cnc1CC1CCN(C(=O)c2ccccn2)C1 (centres undefined)	none
COc1ccc(-c2noc(-c3nc(-c4ccc(N(C)C)cc4)no3)n2)cc1OC	none
CCCCc1cn(C[C@H]2CC3CCN2C[C@@H]3C(=O)NCc2ccco2)nn1 (some centres undefined)	none
O=C(Nc1ccc2ncnc(N3CCCCC3)c2c1)c1ccccc1	none
COC(=O)c1ccccc1NC(=O)c1c(OC)cc(=O)n2c1CCCC2	none
CC(C)CNC(=O)C1COC2(CCN(C(=O)c3ccccc3F)CC2)N1C(=O)c1cccc(F)c1 (centres undefined)	none
Cc1cc(=O)cc(C(=O)N2CCC(O)(CN3CCOCC3)C(C)(C)C2)o1 (centres undefined)	none
c1ccc2c(Cc3nnc([C@H]4CCN(CC5CC5)C4)o3)c[nH]c2c1	none
COc1ccc(-c2cc(C(=O)O)cc(S(=O)(=O)N3CCN(C)CC3)c2)cc1	none
N#CC1CCN(C(=O)C2CN(c3ccc(F)cc3)C(=O)N2)CC1 (centres undefined)	none
CN1CCC(Cn2ccc3c(N4CCOCC4)nc(-c4cccc(C(N)=O)c4)cc32)CC1	none
O=C1CC2CCN(C(=O)c3ccc4c(c3)OC(F)(F)O4)CC2CCN1 (centres undefined)	none
CC#CCn1cc2c3c(cccc31)[C@H](CC(C)C)N[C@H](C(=O)NCc1cccs1)C2	none
Cn1c(Cn2cccn2)nnc1C1CCCN(C(=O)CCn2cnnn2)C1 (centres undefined)	none
O=C(NCc1cccnc1)c1nc(-c2ccc(Cl)nc2)c2ccccn12	none
COc1ccc(CNCCC(c2ccc(C)cc2)c2ccco2)cc1 (centres undefined)	Pf Dd2 growth 12.6µM
COCCc1nn2c(=O)cc(COC(=O)C(c3ccccc3)c3ccccc3)nc2s1	Pf Dd2 growth 1.3µM
O=C(Cc1cccs1)N1CCC(n2cc(-c3nc(C4CC4)no3)nn2)C1 (centres undefined)	none
O=c1n(-c2ccncc2)nc2n1CCN(Cc1ccccc1)C2	none
CC(C)(C)CN1CCNc2cc(Nc3cccnc3)ncc2C1	none
O=C1N(CCCc2ccccc2)CCCC1(O)CN1CCN(CCO)CC1 (centres undefined)	none
COC(=O)c1ccc2nc(C[C@@H]3C[C@@H](C(C)C)[C@H](CNCc4ccc(NC(C)=O)cc4)C=C3C)[nH]c2c1	none
CCN1CCN(CC(O)COc2cccc(CN(C)Cc3cc(C)on3)c2)CC1 (centres undefined)	none
Cc1oc(C(O)c2ccccc2F)nc1C(=O)N1CCN(c2ccccn2)CC1 (centres undefined)	none
CC(=O)c1ccc(N2CCN(c3ncnc4c3cnn4C)CC2)cc1	none
CCCS(=O)(=O)N1CC[C@H](c2nc(C)no2)[C@H](NC(=O)C2CC2)C1	none
CCOC(=O)c1c(NC(=O)CS(=O)(=O)c2ccc(C)cc2)sc2c1CCC(C)C2 (centres undefined)	none
O=C(Cn1c(=O)oc2ccccc21)N1CCc2nn(CC3CC3)c(=O)n2CC1	none
C#CCNC(=O)[C@@H]1Cc2c[nH]c3cccc(c23)[C@H](CC(C)C)N1	none
O=C(Nc1ccccc1CCc1ccccn1)C1CCN(c2cnn(Cc3ccccc3)c(=O)c2)C1 (centres undefined)	Pf Dd2 growth 4.5µM
Cc1ccc(CN2CCCC(c3nc(C(C)C)no3)CCNC(=O)CC2)o1 (centres undefined)	none
CCn1c(=O)n(CC)c2cc(N3CCCCC3)c(NC(=O)Nc3ccccc3C(F)(F)F)cc21	Pf Dd2 growth 10µM
O=[S+]([O-])(Nc1ccccc1)c1ccc2c(c1)OCCN(Cc1ccncc1F)C2	Pf Dd2 growth 5µM
COCC(=O)N1CCN(C(=O)NC(C)C)C[C@H]1C(=O)N[C@H](Cc1cccnc1)C(=O)OC	none
Cc1ccc(-c2ncc(C(=O)N(C)Cc3nc(CC(C)C)no3)c(=O)[nH]2)cc1	none
CC(=O)N1CC[C@H](c2nnc(Cc3c[nH]c4ccccc34)o2)C1	none
CC(C)[C@@H](N)C(=O)N1CCC(n2nccc2NC(=O)c2cccc(F)c2)CC1	none
Cc1cccc(C2C=C(c3ccc(C)c(C)c3)Nc3nnnn32)c1 (centres undefined)	Pf Dd2 growth 11µM
COCCN1C(=O)c2ccccc2C(C(=O)NCc2ccc(OC)cc2)C12CCCC2 (centres undefined)	none
Cn1nc2n(c1=O)CCN(C(=O)c1ccc(OC(F)(F)F)cc1)CC2	none
COC(=O)c1ccc(CN2C(=O)[C@@H]3C[C@@H](O)CN3C3(CN(C4CCN(C(C)=O)CC4)C3)C2=O)cc1	none
CC(=O)N1CCc2nn(CC(=O)Nc3ccccc3Cl)c(=O)cc2C1	none
COc1cccc(C2CNC(=O)c3nc(Cn4nc(C)c(C)c4C)[nH]c3C2)c1 (centres undefined)	Pf Dd2 growth 10µM
CCc1ccc(CN2CCC(CNC(=O)c3occc3C)CC2)nc1	none
COCCNc1ncnc2c1CN(C1CNC1)C(=O)CN2C	none
CCCCn1cc(S(=O)(=O)c2cccc(C)c2)c(=O)c2cc(F)c(N3CCOCC3)cc21	none
Cc1cn2nc(C(=O)N3CCC(C)CC3)cc2c(N(C)Cc2ccccc2)n1	Pf Dd2 growth 11.2µM
N#Cc1ccc(S(=O)(=O)N[C@H]2[C@H](O)[C@H](O)C[C@@H]2c2ccc(C(F)(F)F)cc2)cc1	Pf Dd2 growth 11.2µM
CN1CCc2nc3sc(C(=O)Nc4ccccc4C(F)(F)F)c(N)c3cc2C1	Pf Dd2 growth 8.9µM
CC(=O)N1CCC(Oc2ccccc2-c2nc(-c3ccccc3)no2)C1 (centres undefined)	none
Cc1nc(N2CCC(NCCN3CCCOC3=O)CC2)c2ccsc2n1	none
CCOc1ccccc1C(=O)N1CC[C@@H]2CN(S(C)(=O)=O)[C@@H]2C1	none
Cc1cccc(C(=O)N2CCCC(c3nc(C(C)C)no3)CCNC(=O)CC2)c1 (centres undefined)	none
O=C(COc1ccccc1)Nc1ccc2nc(SCC(=O)N3CCCC3)sc2c1	Pf Dd2 growth 11.2µM
COc1ccc(N2CCN(c3nc(C(=O)NCc4cccc(C)c4)cs3)CC2)cc1	Pf Dd2 growth 3.2µM
Cc1ccc(NC(=O)C2CCCN(c3ncnc4c3nc3n4CCCCC3)C2)cc1F (centres undefined)	none
Cc1cnc(CC2CCN(C(=O)Nc3ccccc3)C2)n1CC1CC1 (centres undefined)	none
COC[C@@H]1CN(C(=O)c2ccc3[nH]ccc3c2)C[C@H]1c1ccncc1	none
Cc1cc(C)c(Cn2c3ccccc3c3cnn(CC(=O)NCc4ccc(Cl)cc4)c(=O)c32)c(C)c1	Pf Dd2 growth 7.94µM
Cc1ccc(NC(=O)C2CCC(CNS(=O)(=O)c3cccc4nsnc34)CC2)c(C)c1 (centres undefined)	none
CC[C@H]1CN(C(=O)Nc2cccc(C(F)(F)F)c2)CC[C@H]1CC(=O)O	none
CN1CCN(c2nc3c(c(=O)[nH]2)CCN(Cc2ccccc2F)CC3)CC1	none
Cc1cccc(C)c1-n1ncc(C(=O)NCc2ccc3c(c2)OCO3)c1C1CCN(C(=O)OC(C)(C)C)CC1	none
CO[C@H]1[C@H](NC(=O)Cc2ccc(O)cc2)c2ccccc2C12CCNCC2	none
COCCn1c(=O)n([C@H]2CCCN(C(=O)NCCc3ccccc3)C2)c2ncccc21	none
COc1ccc(-c2cc(N3CCCC(NC(=O)Cc4ccc(F)cc4)C3)n[nH]2)cc1 (centres undefined)	none
O=C(N[C@H](c1cccs1)C1CC(O)C1)c1n[nH]c2c1COCC2 (some centres undefined)	none
Cc1cnc(CC2CCCN(C(=O)Cc3ccccc3)C2)n1C(C)C (centres undefined)	Pf Dd2 growth 4.47µM
